According to the supplement of paper PMC11732987, “Enantioselective OTUD7B fragment discovery through chemoproteomics screening and high-throughput optimisation” (Communications Chemistry, 2025):
Values without a mark were called inactive.

Assays:
Experiment in all cases: log2 ratio of Biotin-Ahx-Ub-VS probe labelling (fragment/DMSO); higher = less target engagement (more negative = stronger competition), active = hit call of the paper (q ≤ 0.05, log2 ratio ≤ -1)
Conditions in all cases: compound concentration: 200 uM; treatment time: 3 h
[1] = molecular target: T1, USP19 (UniProt O94966)
T1 sequence (whole entry): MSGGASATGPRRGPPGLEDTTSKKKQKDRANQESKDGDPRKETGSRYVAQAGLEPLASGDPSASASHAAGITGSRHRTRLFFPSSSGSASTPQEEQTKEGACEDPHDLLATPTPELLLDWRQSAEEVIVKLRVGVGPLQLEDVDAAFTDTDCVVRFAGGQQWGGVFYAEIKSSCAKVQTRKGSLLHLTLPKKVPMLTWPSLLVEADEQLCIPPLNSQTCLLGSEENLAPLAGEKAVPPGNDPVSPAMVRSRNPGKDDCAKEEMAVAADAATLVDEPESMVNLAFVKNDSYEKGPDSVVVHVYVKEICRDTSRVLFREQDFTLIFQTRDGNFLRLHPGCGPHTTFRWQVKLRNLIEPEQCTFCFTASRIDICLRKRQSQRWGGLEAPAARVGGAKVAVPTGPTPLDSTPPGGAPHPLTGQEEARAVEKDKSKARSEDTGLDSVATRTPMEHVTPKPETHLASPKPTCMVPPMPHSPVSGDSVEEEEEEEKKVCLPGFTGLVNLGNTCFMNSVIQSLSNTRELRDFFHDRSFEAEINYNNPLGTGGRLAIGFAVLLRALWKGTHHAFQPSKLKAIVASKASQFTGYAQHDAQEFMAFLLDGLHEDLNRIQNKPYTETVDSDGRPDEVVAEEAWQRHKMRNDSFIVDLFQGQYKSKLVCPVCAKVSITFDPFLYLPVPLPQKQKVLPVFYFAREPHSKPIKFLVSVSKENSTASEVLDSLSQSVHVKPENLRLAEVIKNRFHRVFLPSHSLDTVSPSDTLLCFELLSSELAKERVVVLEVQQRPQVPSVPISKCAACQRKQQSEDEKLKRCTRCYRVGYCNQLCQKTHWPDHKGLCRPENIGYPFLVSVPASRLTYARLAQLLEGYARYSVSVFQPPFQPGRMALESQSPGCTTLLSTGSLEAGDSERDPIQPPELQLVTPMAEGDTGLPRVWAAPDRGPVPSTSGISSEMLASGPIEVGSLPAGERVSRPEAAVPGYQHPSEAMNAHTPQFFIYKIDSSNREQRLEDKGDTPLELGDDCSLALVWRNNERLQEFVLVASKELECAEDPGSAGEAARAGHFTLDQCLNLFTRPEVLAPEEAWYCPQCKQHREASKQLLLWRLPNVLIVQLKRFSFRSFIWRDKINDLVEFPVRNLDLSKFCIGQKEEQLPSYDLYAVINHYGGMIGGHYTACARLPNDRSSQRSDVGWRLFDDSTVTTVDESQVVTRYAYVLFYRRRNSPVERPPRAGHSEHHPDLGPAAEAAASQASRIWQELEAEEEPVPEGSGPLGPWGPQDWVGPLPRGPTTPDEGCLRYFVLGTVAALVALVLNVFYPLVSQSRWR
Summary of the method: (§1)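 HEK293T lysate (495 µg per sample, in Tris/CHAPS/IGEPAL buffer with protease inhibitors) was exposed in triplicate for 3 h to fragment at 200 µM or to vehicle, then to Biotin-Ahx-Ub-VS at 0.5 µM final for 1 h. Labelled DUBs were enriched on NeutrAvidin, digested with LysC and trypsin, and analysed by diaPASEF LC-MS/MS. Spectronaut label-free quantities were normalised to the global median, and values are average log2 ratios of fragment over vehicle from an unpaired t-test. Only proteins with ≥2 unique peptides were used.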

[2] = molecular target: USP24 (UniProt Q9UPU5)
Sequence of USP24 (Q9UPU5 whole entry): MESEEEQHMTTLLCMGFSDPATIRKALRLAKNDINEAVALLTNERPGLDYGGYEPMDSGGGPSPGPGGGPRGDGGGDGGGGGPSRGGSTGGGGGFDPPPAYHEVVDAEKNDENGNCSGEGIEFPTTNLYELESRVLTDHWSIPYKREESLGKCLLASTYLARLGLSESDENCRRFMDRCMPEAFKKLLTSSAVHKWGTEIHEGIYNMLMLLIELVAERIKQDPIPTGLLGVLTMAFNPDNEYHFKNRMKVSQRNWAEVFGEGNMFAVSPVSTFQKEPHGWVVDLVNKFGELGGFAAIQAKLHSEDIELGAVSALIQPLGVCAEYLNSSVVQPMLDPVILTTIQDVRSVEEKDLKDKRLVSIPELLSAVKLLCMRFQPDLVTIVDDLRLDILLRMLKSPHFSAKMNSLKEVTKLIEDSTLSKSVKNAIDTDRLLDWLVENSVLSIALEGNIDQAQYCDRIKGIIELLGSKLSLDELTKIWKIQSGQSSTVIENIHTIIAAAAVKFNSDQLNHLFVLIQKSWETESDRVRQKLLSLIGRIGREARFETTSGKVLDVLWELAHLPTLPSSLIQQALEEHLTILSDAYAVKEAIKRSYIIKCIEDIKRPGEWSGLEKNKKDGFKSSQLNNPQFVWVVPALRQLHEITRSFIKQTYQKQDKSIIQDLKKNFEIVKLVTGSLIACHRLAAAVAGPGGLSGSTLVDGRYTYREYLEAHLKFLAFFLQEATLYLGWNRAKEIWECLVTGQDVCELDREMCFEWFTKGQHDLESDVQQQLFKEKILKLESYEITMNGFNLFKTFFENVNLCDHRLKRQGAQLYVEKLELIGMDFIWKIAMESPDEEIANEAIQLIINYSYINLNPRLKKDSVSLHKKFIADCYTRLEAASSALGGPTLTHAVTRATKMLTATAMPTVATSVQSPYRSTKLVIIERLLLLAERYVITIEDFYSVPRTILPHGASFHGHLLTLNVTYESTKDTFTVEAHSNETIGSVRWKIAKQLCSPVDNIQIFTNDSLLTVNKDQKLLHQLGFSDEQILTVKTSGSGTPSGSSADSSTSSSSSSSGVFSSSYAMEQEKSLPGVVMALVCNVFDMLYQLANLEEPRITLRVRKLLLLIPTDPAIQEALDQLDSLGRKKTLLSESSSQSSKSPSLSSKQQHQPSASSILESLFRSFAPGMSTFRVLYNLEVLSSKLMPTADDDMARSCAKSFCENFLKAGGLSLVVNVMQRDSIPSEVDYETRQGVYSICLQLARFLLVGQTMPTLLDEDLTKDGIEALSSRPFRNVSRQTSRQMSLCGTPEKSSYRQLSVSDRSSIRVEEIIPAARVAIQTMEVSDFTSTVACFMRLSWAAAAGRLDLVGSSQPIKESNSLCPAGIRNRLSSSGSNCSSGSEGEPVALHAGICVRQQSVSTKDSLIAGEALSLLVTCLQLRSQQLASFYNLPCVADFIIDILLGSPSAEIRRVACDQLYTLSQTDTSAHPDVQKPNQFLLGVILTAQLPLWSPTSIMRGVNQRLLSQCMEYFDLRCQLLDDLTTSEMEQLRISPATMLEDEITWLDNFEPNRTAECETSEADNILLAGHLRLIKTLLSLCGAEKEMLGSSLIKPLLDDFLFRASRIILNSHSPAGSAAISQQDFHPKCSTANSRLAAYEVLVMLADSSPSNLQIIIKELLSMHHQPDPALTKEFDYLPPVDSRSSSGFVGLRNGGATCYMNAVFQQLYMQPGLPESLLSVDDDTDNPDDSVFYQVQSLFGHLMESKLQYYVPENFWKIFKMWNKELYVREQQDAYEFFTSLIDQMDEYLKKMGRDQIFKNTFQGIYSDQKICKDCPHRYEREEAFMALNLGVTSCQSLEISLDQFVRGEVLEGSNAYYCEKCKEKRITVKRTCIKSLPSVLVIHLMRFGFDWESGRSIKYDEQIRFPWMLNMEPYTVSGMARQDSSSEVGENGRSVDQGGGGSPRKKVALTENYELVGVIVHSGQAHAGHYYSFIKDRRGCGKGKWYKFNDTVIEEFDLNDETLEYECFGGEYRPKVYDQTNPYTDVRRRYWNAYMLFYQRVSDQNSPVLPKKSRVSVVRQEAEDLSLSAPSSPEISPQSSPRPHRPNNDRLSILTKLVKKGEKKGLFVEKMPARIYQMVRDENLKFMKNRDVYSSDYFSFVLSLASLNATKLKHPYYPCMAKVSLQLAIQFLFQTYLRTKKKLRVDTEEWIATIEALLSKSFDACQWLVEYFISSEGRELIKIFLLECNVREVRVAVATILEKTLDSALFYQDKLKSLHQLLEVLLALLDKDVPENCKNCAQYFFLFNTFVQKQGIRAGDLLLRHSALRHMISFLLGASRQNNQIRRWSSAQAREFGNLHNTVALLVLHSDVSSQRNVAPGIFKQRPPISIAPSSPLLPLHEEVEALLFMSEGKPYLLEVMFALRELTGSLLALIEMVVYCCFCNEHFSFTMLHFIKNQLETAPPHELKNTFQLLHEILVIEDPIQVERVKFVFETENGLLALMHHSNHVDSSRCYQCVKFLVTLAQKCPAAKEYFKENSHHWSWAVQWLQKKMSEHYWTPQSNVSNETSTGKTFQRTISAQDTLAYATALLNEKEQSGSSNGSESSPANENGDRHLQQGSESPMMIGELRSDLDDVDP
Summary of the method: as §1

[3] = molecular target: T2, USP25 (UniProt Q9UHP3)
T2 sequence (whole entry): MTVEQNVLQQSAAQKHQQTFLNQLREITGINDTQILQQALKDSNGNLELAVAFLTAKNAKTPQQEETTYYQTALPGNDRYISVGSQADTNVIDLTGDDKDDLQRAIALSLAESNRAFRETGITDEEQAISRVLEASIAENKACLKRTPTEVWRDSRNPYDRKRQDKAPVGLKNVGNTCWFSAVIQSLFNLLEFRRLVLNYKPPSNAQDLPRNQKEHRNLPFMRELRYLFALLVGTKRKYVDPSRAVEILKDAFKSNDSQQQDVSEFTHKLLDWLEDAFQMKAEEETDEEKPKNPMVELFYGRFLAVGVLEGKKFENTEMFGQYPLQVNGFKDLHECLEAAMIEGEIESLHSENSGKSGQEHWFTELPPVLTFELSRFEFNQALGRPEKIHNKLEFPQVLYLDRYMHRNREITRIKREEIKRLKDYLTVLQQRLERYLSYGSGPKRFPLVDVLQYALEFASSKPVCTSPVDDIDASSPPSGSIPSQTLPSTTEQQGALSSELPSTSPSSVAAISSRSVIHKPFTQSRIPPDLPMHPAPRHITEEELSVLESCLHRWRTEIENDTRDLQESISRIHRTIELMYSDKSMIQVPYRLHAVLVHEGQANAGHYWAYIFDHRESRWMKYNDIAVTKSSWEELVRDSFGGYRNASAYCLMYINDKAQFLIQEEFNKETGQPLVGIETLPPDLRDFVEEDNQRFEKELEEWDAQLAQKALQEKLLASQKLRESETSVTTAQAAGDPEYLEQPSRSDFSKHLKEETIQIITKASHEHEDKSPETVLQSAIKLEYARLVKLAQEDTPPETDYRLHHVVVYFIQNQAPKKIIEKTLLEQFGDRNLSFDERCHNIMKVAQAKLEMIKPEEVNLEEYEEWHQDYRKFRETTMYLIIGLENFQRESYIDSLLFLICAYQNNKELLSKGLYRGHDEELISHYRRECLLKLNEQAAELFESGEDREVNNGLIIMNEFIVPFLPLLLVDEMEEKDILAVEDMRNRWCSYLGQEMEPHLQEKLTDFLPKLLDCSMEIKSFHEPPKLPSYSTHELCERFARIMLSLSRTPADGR
Summary of the method: as §1

[4] = molecular target: T3, USP28 (UniProt Q96RU2)
T3 sequence (whole entry): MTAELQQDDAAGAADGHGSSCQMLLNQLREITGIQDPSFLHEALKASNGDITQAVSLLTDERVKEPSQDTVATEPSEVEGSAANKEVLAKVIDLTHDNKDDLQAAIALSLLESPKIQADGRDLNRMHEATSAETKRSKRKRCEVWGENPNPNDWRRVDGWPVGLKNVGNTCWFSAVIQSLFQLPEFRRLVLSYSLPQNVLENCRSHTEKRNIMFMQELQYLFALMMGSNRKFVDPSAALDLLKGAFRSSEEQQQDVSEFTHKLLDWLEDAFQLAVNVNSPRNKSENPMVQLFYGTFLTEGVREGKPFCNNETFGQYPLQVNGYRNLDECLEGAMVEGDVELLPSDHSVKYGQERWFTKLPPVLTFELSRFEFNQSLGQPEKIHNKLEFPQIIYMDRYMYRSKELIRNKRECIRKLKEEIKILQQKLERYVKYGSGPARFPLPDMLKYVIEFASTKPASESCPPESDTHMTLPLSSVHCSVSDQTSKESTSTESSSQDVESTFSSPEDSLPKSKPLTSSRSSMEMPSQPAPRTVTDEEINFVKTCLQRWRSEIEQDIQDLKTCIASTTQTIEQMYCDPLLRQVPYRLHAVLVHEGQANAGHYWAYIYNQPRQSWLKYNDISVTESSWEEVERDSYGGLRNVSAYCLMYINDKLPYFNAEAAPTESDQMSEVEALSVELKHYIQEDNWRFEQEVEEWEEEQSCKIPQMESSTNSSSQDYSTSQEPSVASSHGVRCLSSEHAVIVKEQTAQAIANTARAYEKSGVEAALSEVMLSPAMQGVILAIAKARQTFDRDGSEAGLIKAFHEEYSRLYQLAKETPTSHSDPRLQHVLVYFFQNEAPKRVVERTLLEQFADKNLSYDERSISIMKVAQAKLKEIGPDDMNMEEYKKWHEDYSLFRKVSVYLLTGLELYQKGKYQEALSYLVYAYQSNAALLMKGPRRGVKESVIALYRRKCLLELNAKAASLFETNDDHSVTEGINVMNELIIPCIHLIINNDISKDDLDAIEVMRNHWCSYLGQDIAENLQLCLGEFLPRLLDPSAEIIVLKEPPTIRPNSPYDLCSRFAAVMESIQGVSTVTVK
Summary of the method: as §1

O=C(CCl)Nc1ccc(N2CCCC2=O)cc1
log2 ratio of Biotin-Ahx-Ub-VS probe labelling [1]: -0.0288 | log2 ratio of Biotin-Ahx-Ub-VS probe labelling [2]: -0.284 | log2 ratio of Biotin-Ahx-Ub-VS probe labelling [3]: -1.8 (active) | log2 ratio of Biotin-Ahx-Ub-VS probe labelling [4]: -1.25 (active)
